# High-throughput results from PubChem.
# In the library only some 5% were active in any assay of this set; here they are far more common.
# USP7 inh: blocks human USP7 ubiquitin-rhodamine cleavage | Q93009 | purified USP7, Ub-rhodamine cleavage fluorescence | inhibition, % at 20 µM | 47,000 tested, 0.3% active
# UCHL1 inh: human UCHL1 deubiquitinase inhibition; P09936; purified UCHL1, Ub-rhodamine cleavage fluorescence; inhibition, % at 20 µM; 47,000 tested, 0.2% active; AID 1645859
# USP10 inh: inhibitors of human USP10 deubiquitinase. Q14694. purified USP10, Ub-rhodamine fluorescence, 60 min. inhibition, % at 20 µM. 47,000 tested, 1.1% active. AID 1645856
# OTUD3 inh: blocks human OTUD3 ubiquitin-rhodamine cleavage. Q5T2D3. purified OTUD3, Ub-rhodamine fluorescence, 2 h. inhibition, % at 25 µM. 47,000 tested, 0.7% active
# USP8 block: human USP8 deubiquitinase inhibition; 47,000 tested, 4.2% active; inhibition, % at 20 µM; purified USP8, Ub-rhodamine cleavage fluorescence, 30 min
# Target sequence (P40818 whole entry, looked up): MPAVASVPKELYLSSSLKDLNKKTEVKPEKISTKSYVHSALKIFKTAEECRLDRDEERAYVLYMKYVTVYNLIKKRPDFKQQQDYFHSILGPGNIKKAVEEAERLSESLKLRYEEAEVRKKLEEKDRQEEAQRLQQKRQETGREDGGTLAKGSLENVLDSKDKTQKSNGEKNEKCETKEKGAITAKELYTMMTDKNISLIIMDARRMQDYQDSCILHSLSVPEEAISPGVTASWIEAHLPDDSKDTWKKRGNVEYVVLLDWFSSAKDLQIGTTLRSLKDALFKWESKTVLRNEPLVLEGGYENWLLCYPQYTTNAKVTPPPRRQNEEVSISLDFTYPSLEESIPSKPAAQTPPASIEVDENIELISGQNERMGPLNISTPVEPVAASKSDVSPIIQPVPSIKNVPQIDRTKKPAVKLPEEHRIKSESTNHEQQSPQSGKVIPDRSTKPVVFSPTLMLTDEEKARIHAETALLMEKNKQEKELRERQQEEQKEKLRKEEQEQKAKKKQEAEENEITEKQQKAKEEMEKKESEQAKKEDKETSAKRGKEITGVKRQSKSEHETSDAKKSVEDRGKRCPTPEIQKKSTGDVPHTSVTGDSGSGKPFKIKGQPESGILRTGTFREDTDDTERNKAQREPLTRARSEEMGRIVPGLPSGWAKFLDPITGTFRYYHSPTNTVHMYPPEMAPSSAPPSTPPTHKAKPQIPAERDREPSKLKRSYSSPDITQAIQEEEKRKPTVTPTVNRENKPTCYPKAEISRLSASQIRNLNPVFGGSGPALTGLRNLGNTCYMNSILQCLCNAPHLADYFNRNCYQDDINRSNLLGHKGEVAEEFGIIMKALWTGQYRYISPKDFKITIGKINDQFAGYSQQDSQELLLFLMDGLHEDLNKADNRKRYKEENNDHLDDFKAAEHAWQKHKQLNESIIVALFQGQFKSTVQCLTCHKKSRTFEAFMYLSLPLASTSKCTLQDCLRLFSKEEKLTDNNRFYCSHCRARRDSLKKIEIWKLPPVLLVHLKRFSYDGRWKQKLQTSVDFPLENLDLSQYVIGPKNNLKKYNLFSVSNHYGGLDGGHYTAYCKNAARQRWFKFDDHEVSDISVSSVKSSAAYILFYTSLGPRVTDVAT
# The depositor's hits bear a star. Rule as the data show it: active = inhibition above about 30%; inactive = the rest.
SMILES,USP7 inh,UCHL1 inh,USP10 inh,OTUD3 inh,USP8 block
O=C(Cc1ccc(-n2c(=O)c3ccccc3n(CC(=O)Nc3ccc(F)cc3F)c2=O)cc1)NCc1ccco1,-2,-4,-8,-14,15
COC(=O)c1ccccc1NC(=O)Cn1c(=O)n(Cc2ccc(C(=O)NCc3ccco3)cc2)c(=O)c2ccccc21,14,10,32*,6,39*
Nc1ncnc2c1ncn2[C@@H]1O[C@H](CO)C[C@@H]1O,30*,16,28,50*,17
COc1ccc(CN2CC[C@@H]3[C@H]2C(=O)NC[C@H](CCC(=O)NCc2cccnc2)N3C)cc1,-22,18,2,25,63*
COc1cccc2c1C(=O)c1ccc3c(c1C2=O)C(=O)CC(C)(O)C3 (stereo not drawn),2,9,0,-1,27
O=C(COc1ccc(F)cc1)Nc1cc(F)c2nc(N3CCOCC3)ccc2c1,-17,-14,-11,-14,41*
Cc1ccnn1CCC(=O)N1CCC[C@@H]2NC(=O)c3ccccc3OCC/C=C/C[C@@H]21,3,0,1,8,10
Cc1ccc(S(=O)(=O)c2nnn3c2nc(NCc2ccco2)c2sccc23)cc1,0,-2,1,-20,32*
COC1C(O)=C2C(=O)O/C(C)=C/C=C/C=C/C=C/CC(c3ccccc3)NC(=O)/C=C/C=C/C=C\C=C\C2(C)C1O (stereo not drawn),2,19,0,33*,-47
O=C(Cc1cccnc1)N[C@@H]1CC[C@@H](Oc2ccccc2)[C@@H](O)[C@@H]1O,6,5,3,1,73*
O=C(CNCc1cccc(Cl)c1)N1CCc2ccccc2C1,-8,3,-1,3,72*
Cn1c(CNS(=O)(=O)c2ccc(Br)cc2)nnc1SCc1ccc(Cl)c(Cl)c1,-113,6,17,21,-10
COc1cccc(CNC(=O)N2CCN(C(C)=O)CC3(CC(=O)N(C)C3)C2)c1 (stereo not drawn),-2,-4,0,0,-52
COc1ccc(/C=C/C(=O)Nc2nc3n(n2)C(c2ccccc2)CC(=O)N3)cc1OC (stereo not drawn),11,6,3,12,79*
COc1ccc(-c2cc(-c3nnc(COC(=O)CNS(=O)(=O)c4ccccc4)o3)c3ccccc3n2)cc1OC,-11,-16,-10,-12,-8
Cc1ccc(NC(=O)Cn2c(=O)n(CC(=O)NCCc3ccccc3)c(=O)c3sccc32)cc1C,19,0,40*,1,50*
O=C(CCc1c[nH]c2ccccc12)N1C[C@@H](O)[C@H](N2CCCC2)C1,-2,-4,0,-2,5
COc1ccc(C(=O)C(C)OC(=O)c2cccc(S(=O)(=O)Nc3cc([N+](=O)[O-])ccc3OC)c2)c(OC)c1 (stereo not drawn),17,6,37*,0,20
CC(C)CC(=O)N1C[C@@H]2c3nc(Nc4ccccc4)ncc3CS(=O)(=O)[C@@H]2C1,0,3,1,7,18
O=C(Cn1c(=O)n(CCC(=O)N2CCc3ccccc3C2)c(=O)c2ccccc21)NCc1ccccc1Cl,-6,7,23,26,90*
COc1ccccc1Cc1cccc(C2CCN(Cc3ccccn3)CC2)n1,-2,-2,-9,3,18
CC(C)CC1NC(=O)C2CCCN2C1=O (stereo not drawn),-115,41*,17,33*,54*
Cc1ccc(NC(=O)c2cc(-c3ccccc3)c(N3CCOCC3)s2)cc1,-7,-4,-9,2,-1
CC(C)=CCC[C@@](C)(O)[C@@H]1CC[C@@](C)(O)[C@H]1C,1,0,4,7,4
O=C(CCCc1nnc2c(=O)n(-c3cccc(F)c3)ccn12)Nc1ccccc1,19,9,16,-17,47*
SMILES,USP7 inh,UCHL1 inh,USP10 inh,OTUD3 inh,USP8 block
CC(C)(C)c1ccc(Cn2nnc3c(=O)[nH]c(C4CCN(S(=O)(=O)c5ccc(S(=O)(=O)NC6CC6)cc5)CC4)nc32)cc1,14,10,29,11,33*
O=C1c2ccc3c(c2N(S(=O)(=O)c2ccc(O)cc2)C[C@@H]2C[C@]12c1ccccc1)OCO3,1,2,2,3,18
Cc1cccc(Nc2nnc(Cc3ccccc3)c(=O)[nH]2)c1,16,2,16,7,59*
CS(=O)(=O)c1cnc2ncnn2c1C1CCCN(C(=O)C2CCCC2)C1 (stereo not drawn),1,-4,0,3,7
O=C(c1c(F)cccc1F)N1CCCC(c2[nH]nc3nccnc23)C1 (stereo not drawn),0,-1,0,-1,30*
COc1ccc(NC(=O)CSc2nc3ccccc3c3nc(C)nn23)cc1OC,6,5,0,20,41*
Cn1c(SCc2nc3ccccc3c(=O)[nH]2)nc2ccccc21,-3,-10,-4,-19,34*
CCn1ccc2c(cc(C(=O)Nc3cc(F)ccc3F)n2C)c1=O,-3,-1,4,-7,-27
CC(C)C(NS(=O)(=O)c1ccc2c(c1)CCCC(=O)N2)C(=O)NC1CCCCCC1 (stereo not drawn),-1,2,0,2,8
CCn1c(SCC(=O)Nc2cccc(Cl)c2C)nc(=O)c2c(C)cc(C)nc21,-1,-16,-12,-43,-1
Cc1cccc(NC(=O)CSc2cc(C)c3cc(S(=O)(=O)N(C)C)ccc3n2)c1,6,4,-1,13,2
Nc1ccc([C@@H]2CN(Cc3ccccc3)C[C@]23CCCC(=O)N3)cc1,3,0,-3,-1,-3
O=C(CSc1nnc(-c2ccncc2)n1Cc1ccccc1)c1ccc2[nH]c(O)cc2c1,-1,-5,-3,-5,65*
COc1cccc(NC(=O)C2C3C=CC4(O3)C2C(=O)N(CCc2ccccc2Cl)C4C(=O)NC2CCCCC2)c1 (stereo not drawn),-25,-2,-1,32*,4
COc1ccc(-c2cc(-c3nnc(CSc4nnc(C)n4-c4ccccc4)o3)c3ccccc3n2)cc1OC,7,6,0,0,3
O=C(CSc1nc(-c2ccccc2)c2ccccc2n1)NCc1ccc2c(c1)OCO2,2,-3,17,-48,55*
Cc1cccc(-n2ccc(=O)c(-c3nc(-c4ccc(Cl)c(F)c4)no3)n2)c1,3,1,0,3,11
Cc1cc(C(=O)CSc2nc3ccccc3[nH]2)c(C)n1Cc1ccco1,15,16,9,3,57*
Cc1nc(-c2noc(-c3ccncc3)n2)cn1CC(=O)N1CCN(c2ccc(F)cc2)CC1,0,-1,2,3,-21
CCN1CCN(c2cc(C)c3cc(NC(=O)c4ccco4)ccc3n2)CC1,2,4,-3,-3,48*
CC(=O)NC(C)C(=O)N(c1ccc(C)cc1)C1(C(=O)Nc2ccccc2)CCCCC1 (stereo not drawn),-2,-1,-2,-10,-2
Cc1cc(=O)n2c3c(c4c(cc13)c(CO)cc(=O)n4C)OC2,0,6,6,6,40*
Cc1nn(-c2ccccc2)c2[nH]c(=O)c(CNCc3ccc(F)cc3)cc12,3,1,0,3,56*
Cc1ccsc1C(=O)NCc1nnc2c(C(F)(F)F)cc(Cl)cn12,-14,-2,-1,-8,-99
